Data on 106 compounds can be found in PubChem BioAssay AID376 (PDSP, 2006).

Hit rate of the full screen: of about 2,000 compounds, about 250 (12%) were called active. For the sample, actives were picked, then their nearest neighbours and some compounds at random. Unmarked numbers belong to inactive results. Cut-off read from the data, not from the text of the source: active = hERG blockade below about -20% or above about 20%; inactive = in between.

The target in the experiment is Voltage-gated inwardly rectifying potassium channel KCNH2 (Homo sapiens) (UniProt Q12809). Briefly: modulators of KCNH2 ion channel function, cellular (AID 376).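 Note: 0% = buffer alone and 100% = reference blocker.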 The conditions noted are these: hERG-expressing cells, channel activity single-concentration screen; concentration not given here. Background: hERG is a cardiac potassium channel; its block is linked to QT prolongation.
Voltage-gated inwardly rectifying potassium channel KCNH2 (Homo sapiens), sequence (Q12809 whole entry, looked up): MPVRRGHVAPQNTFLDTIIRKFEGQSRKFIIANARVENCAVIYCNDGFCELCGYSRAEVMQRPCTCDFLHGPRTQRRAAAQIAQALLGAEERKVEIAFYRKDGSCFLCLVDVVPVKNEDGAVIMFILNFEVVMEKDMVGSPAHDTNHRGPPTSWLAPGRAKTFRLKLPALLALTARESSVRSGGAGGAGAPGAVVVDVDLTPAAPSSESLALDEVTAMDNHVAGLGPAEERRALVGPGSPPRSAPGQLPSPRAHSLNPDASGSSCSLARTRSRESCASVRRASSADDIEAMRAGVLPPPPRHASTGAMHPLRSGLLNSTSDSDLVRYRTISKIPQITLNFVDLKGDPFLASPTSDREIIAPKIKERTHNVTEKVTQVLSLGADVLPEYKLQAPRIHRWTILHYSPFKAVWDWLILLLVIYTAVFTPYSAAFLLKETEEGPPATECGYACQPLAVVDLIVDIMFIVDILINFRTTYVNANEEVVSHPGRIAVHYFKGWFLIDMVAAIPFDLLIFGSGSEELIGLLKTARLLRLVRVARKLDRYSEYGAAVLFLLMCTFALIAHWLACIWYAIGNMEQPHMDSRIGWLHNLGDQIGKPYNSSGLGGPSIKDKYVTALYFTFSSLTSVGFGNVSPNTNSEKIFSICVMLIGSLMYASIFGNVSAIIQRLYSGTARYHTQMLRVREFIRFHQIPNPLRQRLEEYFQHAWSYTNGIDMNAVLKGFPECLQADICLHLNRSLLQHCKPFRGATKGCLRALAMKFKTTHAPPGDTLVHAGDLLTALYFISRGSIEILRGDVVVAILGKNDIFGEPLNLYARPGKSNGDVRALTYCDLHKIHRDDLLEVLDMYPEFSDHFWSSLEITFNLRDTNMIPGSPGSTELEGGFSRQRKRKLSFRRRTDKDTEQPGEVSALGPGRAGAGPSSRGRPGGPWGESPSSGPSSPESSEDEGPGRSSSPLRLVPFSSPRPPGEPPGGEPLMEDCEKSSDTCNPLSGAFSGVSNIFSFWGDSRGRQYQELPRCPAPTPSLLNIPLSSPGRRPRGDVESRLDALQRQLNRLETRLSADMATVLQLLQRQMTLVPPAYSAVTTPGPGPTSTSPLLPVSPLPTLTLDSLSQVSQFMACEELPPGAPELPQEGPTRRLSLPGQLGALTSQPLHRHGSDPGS
Turning to `Clc1ccc(-c2noc(CN3CCCCC3)n2)cc1`, the hERG blockade is -11.3%.

`O=C(O)c1ccc(S(=O)(=O)N=Nc2c(O)[nH]c3ccccc23)cc1`: the hERG blockade was -4.01%.

With `O=C(O)c1ccc(OCc2ccccc2)c(Cl)c1`, the hERG blockade is 4.92%.

Regarding `[N-]=[N+]=NC1C(O)C(CO)OC1n1cnc2c(N)ncnc21` (stereo unspecified), the hERG blockade is -1.39%.

Regarding `C[N+]1(CC[N+]2(C)CCCC2c2cccnc2)CCCC1c1cccnc1` (stereo unspecified), the hERG blockade is 23.3% (active).

`O=C1c2ccccc2C(=O)c2c(NC(=O)c3ccc4c5c(ncnc35)-c3ccccc3C4=O)cccc21`: the hERG blockade is 6.48%.

In the case of `Nc1nc(SCC(=O)O)[nH]c(=O)c1N`, the hERG blockade was 5.23%.

In the case of `Cc1ccc(S(=O)(=O)N=Nc2c(O)[nH]c3cc(O)c(C(=O)O)cc23)cc1`, the hERG blockade is -2.22%.

For the compound `O=C1Oc2ccccc2C(=O)C1=CN1C(=O)NC(=Cc2ccccc2O)C1=O`, the hERG blockade is 10.5%.

`COc1ccc2ccccc2c1C=CC(=O)c1ccccc1`: the hERG blockade is -1.69%.

Regarding `CN(C)Cc1cc(Cl)c(O)c(CN(C)C)c1`, the hERG blockade was 1.1%.

As for `Cc1cc(Cl)ccc1OCC(=O)Oc1c(Cl)c(Cl)c(Cl)c(Cl)c1Cl`, the hERG blockade was -9.38%.

For `Clc1ccc(Cl)c(Nc2ccnc(SCc3ccccc3)n2)c1`, the hERG blockade was -4.72%.

For the compound `COc1ccc(C(Nc2ccccn2)c2cc(C(C)(C)C)cc(C(C)(C)C)c2O)cc1` (stereo unspecified), the hERG blockade is 9.88%.

Take `CC(C)=NNc1ncnc2nc[nH]c12`: the hERG blockade was -8.04%.

Take `N=C(N)SCCON1C(=O)c2ccccc2C1=O`: the hERG blockade is -2.21%.

Take `Nc1nc(-c2ccccc2)c(-c2ccccc2)c(-c2nc(N)nc(-c3ccccc3)c2-c2ccccc2)n1`: the hERG blockade is 1.5%.

For the compound `OCCCN=C1CCCCC1`, the hERG blockade was 13.3%.

`c1ccc2nc(CCC3CCCCN3)ccc2c1` (stereo unspecified): the hERG blockade is -2.95%.

For `Cc1ccc(S(=O)(=O)OC2CCN(C)CC2)cc1`, the hERG blockade was -11.1%.

With `O=C1c2ccccc2C(=O)c2c(Nc3ccc4c5c(cccc35)C(=O)c3ccccc3-4)cccc21`, the hERG blockade was -13.6%.

Take `O=C(O)c1ccc(C(=O)c2ccccc2)c(C(=O)O)c1`: the hERG blockade is 1.04%.

In the case of `CC(NCCN(C)C)C1CCC2C3CCc4cc(O)ccc4C3CCC12C` (stereo unspecified), the hERG blockade is 22.1% (active).

Turning to `C(=NNc1ccccn1)c1cccnc1`, the hERG blockade is 20.3% (active).

`C[N+](C)(C)CCN[N+]1(C)CCCc2ccccc21` (stereo unspecified): the hERG blockade was 13.2%.

For `Cc1cc2c(SCc3ccccc3Cl)nc(N)nc2nc1C`, the hERG blockade is -7.31%.

As for `Nc1nc(SCc2ccccc2)c2ncn(Cc3ccccc3)c2n1`, the hERG blockade was -3.09%.

For `O=C(O)CC(C(=O)O)C1c2ccccc2-c2ccccc21` (stereo unspecified), the hERG blockade was 14.3%.

On to `Cc1onc(-c2c(F)cccc2Cl)c1C(=O)NC1C(=O)N2C1SC(C)(C)C2C(=O)O` (stereo unspecified), for which the hERG blockade is 8.23%.

In the case of `SC1CCCN(Cc2ccccc2)C1` (stereo unspecified), the hERG blockade was 10.8%.

As for `N=C1C(O)C2(I)c3ccccc3N3C(=N)C(O)C4c5ccccc5N1C4C32` (stereo unspecified), the hERG blockade was 35.8% (active).

As to `NC(N)=NC(N)=Nc1ccccc1` (tested in a mixture with another compound), the hERG blockade was -3.28%.

With `Cc1c2cc[n+](CCN3CCCCC3)cc2c(C)c2c1[nH]c1ccc(O)cc12`, the hERG blockade was 26.1% (active).

Turning to `NC1(C(=O)OCc2ccccc2)CCCC1`, the hERG blockade is 15.7%.

With `O=C(O)CCc1nc2ccccc2[nH]1`, the hERG blockade was -3.47%.

Regarding `ON(CCc1ccncc1)Cc1ccccc1`, the hERG blockade is -10.6%.

As to `O=S1(=O)NC2CCC3NS(=O)(=O)NC4CCC(N1)N4S(=O)(=O)N23` (stereo unspecified), the hERG blockade was 0.569%.

`COc1ccc(C(O)c2ccccn2)cc1` (stereo unspecified): the hERG blockade was 3.46%.

On to `OC(c1cc(-c2ccc(Cl)cc2)nc2ccccc12)C1CCCCN1` (stereo unspecified), for which the hERG blockade is 74.7% (active).

On to `COc1ccc(CC2C(=O)NC(C)C(=O)N(C)C3Cc4ccc(cc4)Oc4cc(ccc4O)CC(C(=O)NC(C)C(=O)NC(C)C(=O)N2C)N(C)C3=O)cc1` (stereo unspecified), for which the hERG blockade is 4.92%.

For `Cc1ncc(CSc2ccccc2N)c(CO)c1O`, the hERG blockade is -7.6%.

Take `OC(COc1ccccc1)CN1CCCCC1` (stereo unspecified): the hERG blockade is -2.64%.

Consider `CC(CC(N)C(=O)O)C(=O)O` (stereo unspecified), for which the hERG blockade is 1.62%.

With `CCc1ccc2c(c1)N(CC(C)CN(C)C)c1ccccc1S2` (stereo unspecified), the hERG blockade is 25.4% (active).

As to `COc1ccc(C(C)c2cc3c(cc2O)OCO3)cc1` (stereo unspecified), the hERG blockade was 30% (active).

Take `Cc1cccc2cc3ccc4ccccc4c3cc12`: the hERG blockade was 11.1%.

Consider `COc1cc(C(=O)O)c([N+](=O)[O-])c(OC)c1OC`, for which the hERG blockade was 23.9% (active).

As to `NCCCc1ccc2oc3ccccc3c2c1`, the hERG blockade was 29.2% (active).

For `CN(N=O)c1ccc(C=Cc2ccnc3ccccc23)cc1`, the hERG blockade is 18.7%.

For the compound `c1ccc(CCNCc2ccco2)nc1`, the hERG blockade is -7.49%.

Regarding `Nc1c(S(N)(=O)=O)cc(S(N)(=O)=O)cc1S(N)(=O)=O`, the hERG blockade is 11.4%.

In the case of `CCCCn1cnc2c(SC)ncnc21`, the hERG blockade is -28.3% (active).

Turning to `COc1cc(CN2CCCCC2)cc2cc(C(=O)O)c(=O)oc12`, the hERG blockade is 4.84%.

Consider `NCc1nnn(Cc2ccccc2)c1N`, for which the hERG blockade was 0.879%.

As for `CCCC(Sc1nc(N)nc2nc[nH]c12)C(=O)O` (stereo unspecified), the hERG blockade was 2.81%.

As to `CCN(CCO)CC1CCCC2CCCCC21` (stereo unspecified), the hERG blockade is -6.41%.

Consider `O=C(O)CCc1c2ccc(=O)c(O)c-2oc2c(O)c(O)ccc12`, for which the hERG blockade was 6.94%.

On to `O=C(O)C1C2OC(C(Br)C2Br)C1C(=O)O` (stereo unspecified), for which the hERG blockade is -2.82%.

Consider `O=C(CCN1CCOCC1)Nc1ccc(F)cc1F`, for which the hERG blockade was 4.1%.

Regarding `Cc1ccc(S(=O)(=O)Nc2cc(=O)[nH]c3c2CCC3)cc1`, the hERG blockade was 15.4%.

As to `OC(CCN1CCCCC1)(c1ccccc1)c1ccccc1`, the hERG blockade was 11.6%.

As to `Cc1ccc(S(=O)(=O)NC(CN)C(=O)O)cc1` (stereo unspecified), the hERG blockade is 4.41%.

Take `c1ccc([P+](CC[P+](c2ccccc2)(c2ccccc2)c2ccccc2)(c2ccccc2)c2ccccc2)cc1`: the hERG blockade is 11.7%.

In the case of `O=c1[nH]c(=S)[nH]c(-c2ccccc2)c1Cc1c(O)ccc2ccccc12`, the hERG blockade was -0.358%.

Take `CC(C)(C)COS(=O)OCC(C)(C)C`: the hERG blockade was -13.1%.

As for `CC(CNC(N)=O)NC(N)=O` (stereo unspecified), the hERG blockade was 2.5%.

Regarding `Cc1ccc(N=Nc2c(O)c(S(=O)(=O)O)cc3cc(S(=O)(=O)O)ccc23)c(C)c1`, the hERG blockade is 2.33%.

`Cc1ccc(N=Nc2c(O)c3ccccc3[nH]c2=O)c(S(=O)(=O)N(C)C)c1`: the hERG blockade was 7.5%.

Regarding `O=C(O)C(Cc1ccccc1)N1C(=O)c2ccccc2C1=O` (stereo unspecified), the hERG blockade is 13.1%.

As for `NC(=O)NN=C1CCC(O)CC1CC(=O)O` (stereo unspecified), the hERG blockade is 0.91%.

Consider `O=C(O)c1c(Br)c(Br)c(Br)c(Br)c1C1c2ccc(O)cc2Oc2cc(O)ccc21`, for which the hERG blockade was 2.46%.

As for `OC(c1cc(C(F)(F)F)nc2c(Cl)cc(Cl)cc12)C1CCCCN1` (stereo unspecified), the hERG blockade is 28.7% (active).

For the compound `CCOc1ccc2nc3cc(N=Nc4ccc(N)nc4N)ccc3c(N)c2c1`, the hERG blockade was 19.7%.

For the compound `[O-][n+]1c(CN2CCCCC2)nc2cccc3c2c1-c1ccccc1-3`, the hERG blockade was 41.6% (active).

`O=C(CSC1=NCCN1)Nc1ccccc1`: the hERG blockade is 8.84%.

As to `OCCSCc1cc(Cl)cc(Cl)c1O`, the hERG blockade is 6.93%.

As to `OCCNc1ncnc2nc[nH]c12`, the hERG blockade was 3.32%.

In the case of `CN(CC(=O)O)Cc1c[nH]c2ccccc12`, the hERG blockade was -21% (active).

On to `O=C(Nc1cccc2ccccc12)c1ccccc1`, for which the hERG blockade is -30.7% (active).

With `COc1ccc(C(=O)NN=C2C(=O)c3c(C)cc(C)cc3CC2(C)C)cc1`, the hERG blockade is 8.71%.

`O=C(O)CCCCn1cnc2c(=S)nc[nH]c21`: the hERG blockade was 6.53%.

Regarding `CN(CC(=O)O)CC(=O)O`, the hERG blockade is 9.14%.

As to `NCCNC(=S)S`, the hERG blockade is 5.6%.

`CNCC(SC)c1ccc(O)c(O)c1` (stereo unspecified): the hERG blockade is 11.7%.

Regarding `O=C(O)C(=Cc1ccncc1)c1cccc2ccccc12`, the hERG blockade was 0.772%.

As to `Cn1cnc([N+](=O)[O-])c1Sc1nc(N)nc2c1ncn2Cc1ccccc1`, the hERG blockade was 37% (active).

For `O=C(O)C=CC(=O)Nc1ccccn1`, the hERG blockade is 5.5%.

For `O=C(O)c1ccc(C(=O)Nc2cccc3ccccc23)c(C(=O)O)c1`, the hERG blockade was -3.99%.

As for `CN(C)CCC=C1c2ccccc2C=Cc2ccccc21`, the hERG blockade is 15.1%.

`C[N+](C)(C)CCN(Cc1cccs1)c1ccccn1`: the hERG blockade was 39.5% (active).

With `CC1OC(CC(=O)O)Cc2c1c(O)c1c(O)cc(-c3cc(=O)c4c(=O)c5c(c(=O)c=4c3=O)CC(CC(=O)O)OC5C)c(O)c1c2O` (stereo unspecified), the hERG blockade was 14.9%.

Consider `Nc1nc(SCc2ccccc2[N+](=O)[O-])c2[nH]cnc2n1`, for which the hERG blockade was -11.5%.

Take `CN1CCN(CCCN2c3ccccc3Sc3ccc(C(F)(F)F)cc32)CC1`: the hERG blockade was 29.9% (active).

With `N=C(N)c1ccc(-c2ccc(-c3ccc(C(=N)N)cc3)o2)cc1`, the hERG blockade is 38.8% (active).

As to `O=c1[nH]c(SCc2cccc([N+](=O)[O-])c2)nc2nc[nH]c12`, the hERG blockade was 7.87%.

Consider `NCC(O)CSCc1ccc(Cl)cc1` (stereo unspecified), for which the hERG blockade is -14.3%.

Regarding `O=C(O)CN(CCN(CC(=O)O)CC(=O)O)CC(=O)O.[Cu+2]`, the hERG blockade was 1.62%.

With `COC(=O)c1ccc(CCc2cc(O)ccc2O)cc1`, the hERG blockade was 11.9%.

Turning to `O=C(CC(=O)c1ccncc1)c1ccccc1`, the hERG blockade was 10.3%.

For the compound `CCOC(=O)c1c2c(n3ccccc13)C(=O)c1ccccc1C2=O`, the hERG blockade is 8.67%.

Take `O=C1c2cccc([N+](=O)[O-])c2C(=O)N1c1ncn[nH]1`: the hERG blockade is 24.2% (active).

Turning to `COC(=O)C1(C)CCC(c2ccc(C)cc2)=C(CC(=O)O)C1` (stereo unspecified), the hERG blockade was -13.4%.

For the compound `Nc1ccc2[nH]cc(CCC(=O)O)c2c1`, the hERG blockade was 1.56%.

For `O=S(=O)(O)CCCc1cccc2ccccc12`, the hERG blockade was -12.8%.

As for `Cc1cc(N)c2cc(OCCOc3ccc4nc(C)cc(N)c4c3)ccc2n1`, the hERG blockade was 38.9% (active).

Turning to `CC1(C)SC2C(C(=O)O)N=C(Cc3ccccc3)N2C1C(=O)O` (stereo unspecified), the hERG blockade was 4.53%.
